Outcome and AC50 data for three compounds are collected here from PubChem BioAssay (EPA / NIEHS).

Read-out in test [1]: solute carrier (SLC22A1), SLC22A1 (gene 6580)
As to the kind of experiment: LTEA_HepaRG_SLC22A1: Life Technologies and Expression Analysis (LTEA) Assay for solute carrier (SLC22A1) using HepaRG (AID 2283524). The following applies: mRNA level, 48 h; actives raise or lower the signal. In short, it runs like this: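 Transcript level of SLC22A1 quantified by qRT-PCR (normalized to three housekeeping genes) after 48 h chemical exposure of HepaRG cells, eight concentrations up to 100 µM, half-log steps, 0.5% DMSO vehicle. Gain or loss relative to DMSO fitted bidirectionally.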

Read-out in test [2]: Pyruvate Dehydrogenase Kinase 4 (PDK4), PDK4 (gene 5166)
As to the kind of experiment: LTEA_HepaRG_PDK4: Life Technologies and Expression Analysis (LTEA) Assay for Pyruvate Dehydrogenase Kinase 4 (PDK4) using HepaRG (AID 2283525). The following applies: mRNA level, 48 h; actives raise or lower the signal. In short, it runs like this:
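Readout is qRT-PCR of PDK4 transcript, normalized to three housekeeping genes, with bidirectional fitting against 0.5% DMSO vehicle. Differentiated HepaRG cells were treated 48 h in serum-free induction medium, duplicate wells, eight-point half-log series topping at 100 uM.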

Read-out in test [3]: NAD(P)H dehydrogenase [quinone] 1 (NQO1), NQO1 (gene 1728)
As to the kind of experiment: LTEA_HepaRG_NQO1: Life Technologies and Expression Analysis (LTEA) Assay for NAD(P)H dehydrogenase [quinone] 1 (NQO1) using HepaRG (AID 2283526). The following applies: mRNA level, 48 h; actives raise or lower the signal. In short, it runs like this:
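In this assay, gene expression is read by qRT-PCR after 48 h exposure of HepaRG cells to eight concentrations (max 100 uM, half-log) in 0.5% DMSO. Each chemical runs in duplicate, and activity is scored relative to vehicle.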

Read-out in test [4]: Nuclear factor erythroid 2-related factor 2 (Homo sapiens) (UniProt Q16236)
As to the kind of experiment: LTEA_HepaRG_NFE2L2: Life Technologies and Expression Analysis (LTEA) Assay for Nuclear factor erythroid 2-related factor 2 (NFE2L2) Transcription Factor using HepaRG (AID 2283527).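 For Outcome: TaqMan qRT-PCR transcript level normalised to ACTB GAPDH and POLR2A housekeeping genes.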 As to conditions: mRNA level, 48 h; actives raise or lower the signal. In short, it runs like this: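 NFE2L2 transcript level was read by qRT-PCR (housekeeping ACTB/GAPDH/POLR2A normalisation) after 48 h chemical treatment of HepaRG in serum-free induction medium. Duplicate 8-point half-log curves, top 100 uM, 0.5% DMSO vehicle; up- or down-regulation fitted against vehicle.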

Read-out in test [5]: Signal transducer and activator of transcription 3 (Homo sapiens) (UniProt P40763)
As to the kind of experiment: LTEA_HepaRG_STAT3: Life Technologies and Expression Analysis (LTEA) Assay for Signal transducer and activator of transcription (STAT3) using HepaRG (AID 2283529). As to conditions: mRNA level, 48 h; actives raise or lower the signal. In short, it runs like this:
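STAT3 transcript quantified by qRT-PCR against three housekeeping genes (ACTB, GAPDH, POLR2A), fitted both directions relative to DMSO. HepaRG cultures exposed 48 h to eight half-log concentrations, top 100 uM, 0.5% DMSO, serum-free induction medium.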

Read-out in test [6]: solute carrier (SLCO1B1), SLCO1B1 (gene 10599)
As to the kind of experiment: LTEA_HepaRG_SLCO1B1: Life Technologies and Expression Analysis (LTEA) Assay for solute carrier (SLCO1B1) using HepaRG (AID 2283530). As to conditions: mRNA level, 48 h; actives raise or lower the signal. In short, it runs like this:
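Differentiated human HepaRG cells, plated 48 h, switched to serum-free induction medium and exposed in duplicate for 48 h to 8 half-log concentrations (top 100 uM) in 0.5% DMSO. SLCO1B1 mRNA by TaqMan qRT-PCR, normalized to ACTB/GAPDH/POLR2A.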

Read-out in test [7]: sulfotransferase 2A1 (SULT2A1), SULT2A1 (gene 6822)
As to the kind of experiment: LTEA_HepaRG_SULT2A1: Life Technologies and Expression Analysis (LTEA) Assay for sulfotransferase 2A1 (SULT2A1) using HepaRG (AID 2283531). As to conditions: mRNA level, 48 h; actives raise or lower the signal. In short, it runs like this: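 Differentiated human HepaRG cells in serum-free induction medium were exposed for 48 h to eight half-log concentrations (top 100 uM, 0.5% DMSO). SULT2A1 mRNA was measured by qRT-PCR, normalized to ACTB, GAPDH and POLR2A, and fitted bidirectionally against DMSO.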

Read-out in test [8]: Transforming Growth Factor (TGFA), TGFA (gene 7039)
As to the kind of experiment: LTEA_HepaRG_TGFA: Life Technologies and Expression Analysis (LTEA) Assay for Transforming Growth Factor (TGFA) using HepaRG (AID 2283532). As to conditions: mRNA level, 48 h; actives raise or lower the signal. In short, it runs like this:
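TGFA transcript quantified by qRT-PCR (Fluidigm arrays) against three housekeeping genes, after 48 hours chemical treatment of HepaRG cells. Top concentration 100 uM with half-log dilutions, 8 points, duplicates, 0.5% DMSO.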

Read-out in test [9]: Transforming Growth Factor (TGFB1), TGFB1 (gene 7040)
As to the kind of experiment: LTEA_HepaRG_TGFB1: Life Technologies and Expression Analysis (LTEA) Assay for Transforming Growth Factor (TGFB1) Transporter using HepaRG (AID 2283533). As to conditions: mRNA level, 48 h; actives raise or lower the signal. In short, it runs like this:
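Differentiated human HepaRG cells in serum-free induction medium were exposed in duplicate for 48 h to eight concentrations (top 100 uM, half-log steps, 0.5% DMSO). TGFB1 mRNA was quantified by qRT-PCR, normalized to ACTB, GAPDH, POLR2A, and fitted bidirectionally against DMSO.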

Read-out in a further test: TIMP1, TIMP1 (gene 7076)
As to the kind of experiment: LTEA_HepaRG_TIMP1: Life Technologies and Expression Analysis (LTEA) Assay for TIMP1 using HepaRG (AID 2283534). As to conditions: mRNA level, 48 h; actives raise or lower the signal. In short, it runs like this: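 Differentiated human HepaRG cells in serum-free induction medium were exposed 48 h to chemicals (8 half-log concentrations, top 100 uM, 0.5% DMSO). TIMP1 mRNA was quantified by TaqMan qRT-PCR, normalized to ACTB/GAPDH/POLR2A; bidirectional fit versus DMSO.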

Read-out in test [10]: Tumor necrosis factor receptor 1 (TNFRSF1A), TNFRSF1A (gene 7132)
As to the kind of experiment: LTEA_HepaRG_TNFRSF1A: Life Technologies and Expression Analysis (LTEA) Assay for Tumor necrosis factor receptor 1 (TNFRSF1A) using HepaRG (AID 2283535). The following applies: mRNA level, 48 h; actives raise or lower the signal. In short, it runs like this: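 Differentiated human HepaRG cells were exposed in duplicate for 48 h in serum-free induction medium to eight concentrations (top 100 uM, half-log steps, 0.5% DMSO). TNFRSF1A mRNA was quantified by qRT-PCR, normalized to ACTB, GAPDH and POLR2A, then fitted bidirectionally against DMSO.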

Read-out in test [11]: Thyroid Hormone Responsive (THRSP), THRSP (gene 7069)
As to the kind of experiment: LTEA_HepaRG_THRSP: Life Technologies and Expression Analysis (LTEA) Assay for Thyroid Hormone Responsive (THRSP) using HepaRG (AID 2283536). As to conditions: mRNA level, 48 h; actives raise or lower the signal. In short, it runs like this: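 THRSP transcript quantified by Fluidigm qRT-PCR against three housekeeping genes after 48 h chemical exposure of HepaRG cells in serum-free induction medium; eight-point half-log series, top 100 uM, 0.5% DMSO vehicle, duplicate wells.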

Read-out in test [12]: UDP glucuronosyltransferase (UGT1A1), UGT1A1 (gene 54658)
As to the kind of experiment: LTEA_HepaRG_UGT1A1: Life Technologies and Expression Analysis (LTEA) Assay for UDP glucuronosyltransferase (UGT1A1) using HepaRG (AID 2283538). The following applies: mRNA level, 48 h; actives raise or lower the signal. In short, it runs like this:
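mRNA induction or loss of UGT1A1, by TaqMan qRT-PCR, in duplicate HepaRG wells after 48 h exposure to half-log dilutions topping at 100 uM; DMSO (0.5%) served as baseline.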

Read-out in test [13]: UDP glucuronosyltransferase (UGT1A6), UGT1A6 (gene 54578)
As to the kind of experiment: LTEA_HepaRG_UGT1A6: Life Technologies and Expression Analysis (LTEA) Assay for UDP glucuronosyltransferase (UGT1A6) using HepaRG (AID 2283539). As to conditions: mRNA level, 48 h; actives raise or lower the signal. In short, it runs like this: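 Human HepaRG cells were dosed for 48 h in serum-free induction medium with 0.5% DMSO vehicle, eight-point half-log series from 100 uM, in duplicate. UGT1A6 mRNA was measured by qRT-PCR, normalized to ACTB, GAPDH, POLR2A, and fitted bidirectionally against DMSO.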

Read-out in test [14]: X-box binding protein 1 (XBP1), XBP1 (gene 7494)
As to the kind of experiment: LTEA_HepaRG_XBP1: Life Technologies and Expression Analysis (LTEA) Assay for X-box binding protein 1 (XBP1) using HepaRG (AID 2283540). The following applies: mRNA level, 48 h; actives raise or lower the signal. In short, it runs like this:
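Differentiated human HepaRG cells in serum-free induction medium were exposed in duplicate for 48 h to eight half-log concentrations up to 100 uM in 0.5% DMSO. XBP1 mRNA was quantified by qRT-PCR, normalised to ACTB, GAPDH and POLR2A, with bidirectional fitting against DMSO.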

Test [15] in a line: LTEA_HepaRG_LDH_cytotoxicity: Cytotoxicity Assessment in the Life Technologies and Expression Analysis (LTEA) Assay (AID 2283563; active = hit-call score of the fitted dose curve at least 0.9, where 1 is the maximum;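 for AC50: LDH activity released into spent culture medium as a marker of cell death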). In short, it runs like this:
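Differentiated human HepaRG cells, plated 48 h beforehand, were switched to serum-free induction medium and exposed for 48 h to eight half-log concentrations (top 100 uM) in 0.5% DMSO. LDH was measured in spent medium; activity was fitted relative to DMSO vehicle.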

Read-out in test [16]: Cellular tumor antigen p53 (Homo sapiens) (UniProt P04637)
As to the kind of experiment: LTEA_HepaRG_TP53: Life Technologies and Expression Analysis (LTEA) Assay for Tumor Protein P53 (TP53) using HepaRG (AID 2283537). As to conditions: mRNA level, 48 h; actives raise or lower the signal. In short, it runs like this:
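Differentiated HepaRG cells in serum-free induction medium exposed 48 h in duplicate to 8 half-log concentrations, top 100 uM, 0.5% DMSO. TP53 mRNA by TaqMan qRT-PCR (Fluidigm), normalized to ACTB, GAPDH, POLR2A; fitted bidirectionally versus DMSO.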

Test [17] is described as follows: TOX21_p53_BLA_p2_viability: Viability Assessment in the Tox21 HCT-116 p53 Agonism Beta-lactamase Assay, Phase 2 (AID 2283591; active = hit-call score of the fitted dose curve at least 0.9, where 1 is the maximum;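 note: compound exposure lasted 16 h at 37 °C; actives lower the ATP signal meaning cytotoxicity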). In short, it runs like this:
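Cytotoxicity readout: CellTiter-Glo ATP luminescence, 30 min at room temperature, after the beta-lactamase read. Cells were HCT116 exposed 16 h at 37C to compounds pin-transferred at 217-fold dilution from DMSO stocks.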

Read-out in test [18]: succinate dehydrogenase complex iron sulfur subunit B (SDHB), SDHB (gene 6390)
As to the kind of experiment: LTEA_HepaRG_SDHB: Life Technologies and Expression Analysis (LTEA) Assay for succinate dehydrogenase complex iron sulfur subunit B (SDHB) using HepaRG (AID 2283528). The following applies: mRNA level, 48 h; actives raise or lower the signal. In short, it runs like this: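 HepaRG cells (~100,000/well, plated 48 h) exposed in duplicate for 48 h in serum-free induction medium to 8-point half-log series from 100 uM in 0.5% DMSO; mRNA by qRT-PCR normalised to ACTB, GAPDH, POLR2A; bidirectional fit versus DMSO.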

Test [19] can be described thus: ATG_XTT_Cytotoxicity: Cytotoxicity Assessment in the Attagene TRANS-FACTORIAL HepG2 Assay (AID 2283584; active = hit-call score of the fitted dose curve at least 0.9, where 1 is the maximum). In short, it runs like this:
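HepG2 human liver cells, transiently transfected with multiple GAL4-UAS reporter units, were dosed and read at 24 h by XTT as cell number. Loss of signal was fitted relative to DMSO negative control baseline.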

Records with an inconclusive call do not appear. Calls of active or inactive are those of the source. Rule for the calls, unless noted: active = hit-call score of the fitted dose curve at least 0.9, where 1 is the maximum; inactive = score below 0.9.

Nuclear factor erythroid 2-related factor 2 (Homo sapiens), sequence (Q16236 whole entry, looked up): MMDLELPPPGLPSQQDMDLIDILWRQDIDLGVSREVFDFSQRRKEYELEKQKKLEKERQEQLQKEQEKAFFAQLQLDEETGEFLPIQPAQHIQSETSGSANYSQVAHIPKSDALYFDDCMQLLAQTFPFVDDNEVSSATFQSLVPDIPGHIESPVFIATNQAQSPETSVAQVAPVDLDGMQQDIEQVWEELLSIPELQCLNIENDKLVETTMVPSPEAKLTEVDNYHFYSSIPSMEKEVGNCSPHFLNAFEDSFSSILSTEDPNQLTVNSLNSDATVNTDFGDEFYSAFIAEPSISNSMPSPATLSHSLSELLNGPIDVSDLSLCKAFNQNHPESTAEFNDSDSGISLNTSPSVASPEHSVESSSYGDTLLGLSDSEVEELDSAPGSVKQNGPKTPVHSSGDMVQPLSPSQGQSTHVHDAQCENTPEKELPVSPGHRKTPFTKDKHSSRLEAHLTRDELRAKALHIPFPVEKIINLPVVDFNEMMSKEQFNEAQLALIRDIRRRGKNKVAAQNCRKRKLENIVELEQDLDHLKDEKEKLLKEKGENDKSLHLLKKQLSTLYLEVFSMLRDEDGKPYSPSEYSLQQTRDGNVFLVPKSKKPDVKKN
Signal transducer and activator of transcription 3 (Homo sapiens), sequence (P40763 whole entry, looked up): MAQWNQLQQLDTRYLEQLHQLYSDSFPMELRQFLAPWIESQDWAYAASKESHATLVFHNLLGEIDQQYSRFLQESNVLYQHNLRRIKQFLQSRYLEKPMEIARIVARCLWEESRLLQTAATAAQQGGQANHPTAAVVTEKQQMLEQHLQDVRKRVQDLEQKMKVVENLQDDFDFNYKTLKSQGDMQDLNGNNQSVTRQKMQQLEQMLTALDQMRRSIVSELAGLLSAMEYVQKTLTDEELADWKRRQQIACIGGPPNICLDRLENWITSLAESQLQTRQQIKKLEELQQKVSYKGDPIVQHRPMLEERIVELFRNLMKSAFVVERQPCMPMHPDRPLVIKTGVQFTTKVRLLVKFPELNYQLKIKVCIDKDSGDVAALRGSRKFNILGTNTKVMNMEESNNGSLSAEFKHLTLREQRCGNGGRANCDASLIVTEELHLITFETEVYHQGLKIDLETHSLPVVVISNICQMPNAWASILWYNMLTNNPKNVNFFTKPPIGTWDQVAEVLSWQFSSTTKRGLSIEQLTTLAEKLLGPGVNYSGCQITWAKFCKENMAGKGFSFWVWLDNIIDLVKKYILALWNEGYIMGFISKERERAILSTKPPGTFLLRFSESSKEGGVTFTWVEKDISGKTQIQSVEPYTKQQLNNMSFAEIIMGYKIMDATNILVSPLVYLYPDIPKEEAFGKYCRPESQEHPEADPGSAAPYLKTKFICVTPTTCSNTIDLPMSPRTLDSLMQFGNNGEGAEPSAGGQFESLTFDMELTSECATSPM
Cellular tumor antigen p53 (Homo sapiens), sequence (P04637 whole entry, looked up): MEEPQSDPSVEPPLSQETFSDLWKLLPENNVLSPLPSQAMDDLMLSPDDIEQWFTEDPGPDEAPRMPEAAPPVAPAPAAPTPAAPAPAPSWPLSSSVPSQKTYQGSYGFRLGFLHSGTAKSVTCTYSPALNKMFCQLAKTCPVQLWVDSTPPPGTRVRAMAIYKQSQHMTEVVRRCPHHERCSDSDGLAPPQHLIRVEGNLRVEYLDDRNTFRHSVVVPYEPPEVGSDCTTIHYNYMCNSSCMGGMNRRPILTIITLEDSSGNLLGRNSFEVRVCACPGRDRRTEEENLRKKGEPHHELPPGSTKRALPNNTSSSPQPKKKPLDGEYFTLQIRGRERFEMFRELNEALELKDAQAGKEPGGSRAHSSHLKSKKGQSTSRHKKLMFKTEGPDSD

Consider `Clc1ccccc1Cl`, for which the call in [1], in test [2], in test [3], in test [4], in test [5] and in test [6] was inactive. For the same compound, the outcome in test [7] was “inactive”; in test [8] it was “inactive”; in [9], “inactive”; with TIMP1, TIMP1 (gene 7076), “inactive”; in [10] it was “inactive”; in test [11], “inactive”. Further, the outcome in test [12], in test [13], in test [14] and in test [15] was inactive.

As for `Nc1ccc(Cl)cc1N`, the AC50 (commonly the midpoint of the concentration-response curve, whichever way the signal moves) is 18.9 µM (active) in test [1]; 78 µM (active) in test [3]; 12.2 µM (active) in test [4]; 20.9 µM (active) in [6]; 35.4 µM (active) in [7]; 16.1 µM (active) in test [8]. Moreover, the AC50 in test [10] was 50 µM (active); in test [11] it was 19.3 µM (active); in [16] it was 12.4 µM (active); in [12], 37.8 µM (active); in [13] it was 54.9 µM (active); in [14] it was 21 µM (active). The AC50 in [15] was 35.2 µM (active). For the same compound, the outcome is “inactive” in test [2]; “inactive” in test [5]; “inactive” with TIMP1, TIMP1 (gene 7076); “inactive” in test [17].

For the compound `CCCCCCCCn1sccc1=O`, the AC50 in test [2] is 34.4 µM (active); in [6] it was 84.1 µM (active); in test [11], 87.3 µM (active); in test [13], 81.3 µM (active); in test [15] it was 79.7 µM (active). Further, the outcome in test [3], in test [4], in test [18], in test [5], in test [7] and in test [8] was inactive. Also, the outcome is “inactive” in the test with TIMP1, TIMP1 (gene 7076); “inactive” in test [10]; “inactive” in [16]; “inactive” in [12]; “inactive” in test [14]; “inactive” in test [19]. For the same compound, the outcome in [17] was inactive.
